Data: the supplement of paper PMC10849652
About 8,800 targets were measured; listed, in parts, are those with a hit and a random draw of the rest. About 0.5% of all pairs of compound and target were hits.

The targets below were run with c1cn2cc(-c3ccc4cn[nH]c4c3)nc(Nc3ccc(N4CCOCC4)cc3)c2n1 [entospletinib] (assay: log2 fold change, soluble protein after heating vs DMSO (PISA); higher = thermal stabilisation; K562 lysate, 10 uM; active = over 0.2 and 3.5 SD of the protein, either way, in both replicates (recomputed)).
Method in brief: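 A 30 min treatment with 10 μM compound was applied to crude K562 extract at 1 mg/mL protein in PBS pH 7.4 with 1 mM MgCl2. Heating for 3 min spanned 48°C-58°C, after which aliquots were pooled, adjusted to 0.5% NP-40 at 4°C and spun at 21,000xg for 90 min. TMTpro 16plex LC-MS/MS of the supernatant, with channel sums equalised, gave values recorded as log-two fold change in thermal stability against solvent controls, from duplicates.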

UniProt Q96B23, sequence (Q96B23 whole entry, looked up): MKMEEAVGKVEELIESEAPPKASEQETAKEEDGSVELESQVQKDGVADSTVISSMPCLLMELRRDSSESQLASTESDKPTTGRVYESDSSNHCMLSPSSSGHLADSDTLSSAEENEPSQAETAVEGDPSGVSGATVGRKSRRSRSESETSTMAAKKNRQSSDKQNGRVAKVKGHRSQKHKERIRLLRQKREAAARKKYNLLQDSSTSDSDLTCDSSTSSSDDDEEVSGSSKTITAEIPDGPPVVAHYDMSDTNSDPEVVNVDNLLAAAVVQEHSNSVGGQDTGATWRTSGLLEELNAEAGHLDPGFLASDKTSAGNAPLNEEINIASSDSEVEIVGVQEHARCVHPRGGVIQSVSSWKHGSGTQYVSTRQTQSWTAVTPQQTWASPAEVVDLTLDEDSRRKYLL
UniProt Q9UL45, sequence (Q9UL45 whole entry, looked up): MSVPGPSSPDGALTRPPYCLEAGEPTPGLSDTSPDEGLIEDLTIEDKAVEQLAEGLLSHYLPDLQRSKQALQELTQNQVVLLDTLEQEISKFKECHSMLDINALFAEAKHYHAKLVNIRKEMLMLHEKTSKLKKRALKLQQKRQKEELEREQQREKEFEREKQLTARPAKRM
UniProt Q9H3Q1, sequence (Q9H3Q1 whole entry, looked up): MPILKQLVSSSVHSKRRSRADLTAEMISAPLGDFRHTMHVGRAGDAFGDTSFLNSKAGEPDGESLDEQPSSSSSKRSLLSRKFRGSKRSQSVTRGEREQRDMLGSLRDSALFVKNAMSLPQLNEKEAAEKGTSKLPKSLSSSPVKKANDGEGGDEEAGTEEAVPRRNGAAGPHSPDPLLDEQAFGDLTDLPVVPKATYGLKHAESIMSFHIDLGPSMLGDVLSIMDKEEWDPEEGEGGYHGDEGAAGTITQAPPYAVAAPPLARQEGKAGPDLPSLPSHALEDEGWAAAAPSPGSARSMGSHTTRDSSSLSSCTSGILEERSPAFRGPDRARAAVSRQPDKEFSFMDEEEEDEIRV
UniProt O94986, sequence (O94986 whole entry, looked up): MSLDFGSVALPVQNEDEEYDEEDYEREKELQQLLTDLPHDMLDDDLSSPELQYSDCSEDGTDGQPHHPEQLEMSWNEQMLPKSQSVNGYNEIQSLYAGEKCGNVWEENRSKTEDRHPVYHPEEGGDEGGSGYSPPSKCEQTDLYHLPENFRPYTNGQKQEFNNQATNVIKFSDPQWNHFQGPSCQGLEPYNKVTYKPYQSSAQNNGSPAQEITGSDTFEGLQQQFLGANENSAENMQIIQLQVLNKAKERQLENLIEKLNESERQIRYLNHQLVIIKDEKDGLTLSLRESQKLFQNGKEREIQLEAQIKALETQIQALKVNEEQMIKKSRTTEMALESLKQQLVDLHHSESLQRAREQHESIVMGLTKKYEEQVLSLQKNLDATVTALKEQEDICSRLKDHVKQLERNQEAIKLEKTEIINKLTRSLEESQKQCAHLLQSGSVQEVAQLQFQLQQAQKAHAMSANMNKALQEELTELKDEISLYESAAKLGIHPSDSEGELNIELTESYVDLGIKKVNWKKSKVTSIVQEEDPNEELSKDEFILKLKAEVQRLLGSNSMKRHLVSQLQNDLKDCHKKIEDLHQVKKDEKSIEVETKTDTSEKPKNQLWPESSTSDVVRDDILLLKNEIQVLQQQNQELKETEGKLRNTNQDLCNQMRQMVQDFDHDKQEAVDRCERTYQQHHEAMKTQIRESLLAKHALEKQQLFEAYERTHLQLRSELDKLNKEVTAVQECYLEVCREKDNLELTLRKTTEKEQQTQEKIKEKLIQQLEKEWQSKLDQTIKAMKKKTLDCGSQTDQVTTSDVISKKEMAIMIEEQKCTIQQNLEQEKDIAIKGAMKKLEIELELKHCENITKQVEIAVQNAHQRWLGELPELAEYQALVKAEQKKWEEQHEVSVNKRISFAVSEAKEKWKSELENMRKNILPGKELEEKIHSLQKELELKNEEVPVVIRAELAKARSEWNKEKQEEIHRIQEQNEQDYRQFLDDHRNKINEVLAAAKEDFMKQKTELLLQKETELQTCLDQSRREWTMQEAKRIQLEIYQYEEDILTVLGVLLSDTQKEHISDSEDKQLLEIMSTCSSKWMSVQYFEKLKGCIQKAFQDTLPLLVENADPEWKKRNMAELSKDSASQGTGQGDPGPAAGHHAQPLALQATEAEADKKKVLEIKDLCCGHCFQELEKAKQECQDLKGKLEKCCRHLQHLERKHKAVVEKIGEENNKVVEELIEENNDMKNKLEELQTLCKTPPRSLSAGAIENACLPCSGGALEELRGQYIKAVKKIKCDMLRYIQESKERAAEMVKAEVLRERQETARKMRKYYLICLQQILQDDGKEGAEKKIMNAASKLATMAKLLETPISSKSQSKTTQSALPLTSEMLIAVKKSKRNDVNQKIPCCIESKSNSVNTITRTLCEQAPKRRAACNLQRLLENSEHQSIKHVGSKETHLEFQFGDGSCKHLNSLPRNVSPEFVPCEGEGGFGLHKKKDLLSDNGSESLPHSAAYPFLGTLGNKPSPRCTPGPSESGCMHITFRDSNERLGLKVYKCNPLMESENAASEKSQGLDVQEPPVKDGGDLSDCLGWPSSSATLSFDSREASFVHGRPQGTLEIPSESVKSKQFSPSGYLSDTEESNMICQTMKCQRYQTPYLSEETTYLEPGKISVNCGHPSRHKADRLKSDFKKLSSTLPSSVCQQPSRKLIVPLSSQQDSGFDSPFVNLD
UniProt Q8IWZ6, sequence (Q8IWZ6 whole entry, looked up): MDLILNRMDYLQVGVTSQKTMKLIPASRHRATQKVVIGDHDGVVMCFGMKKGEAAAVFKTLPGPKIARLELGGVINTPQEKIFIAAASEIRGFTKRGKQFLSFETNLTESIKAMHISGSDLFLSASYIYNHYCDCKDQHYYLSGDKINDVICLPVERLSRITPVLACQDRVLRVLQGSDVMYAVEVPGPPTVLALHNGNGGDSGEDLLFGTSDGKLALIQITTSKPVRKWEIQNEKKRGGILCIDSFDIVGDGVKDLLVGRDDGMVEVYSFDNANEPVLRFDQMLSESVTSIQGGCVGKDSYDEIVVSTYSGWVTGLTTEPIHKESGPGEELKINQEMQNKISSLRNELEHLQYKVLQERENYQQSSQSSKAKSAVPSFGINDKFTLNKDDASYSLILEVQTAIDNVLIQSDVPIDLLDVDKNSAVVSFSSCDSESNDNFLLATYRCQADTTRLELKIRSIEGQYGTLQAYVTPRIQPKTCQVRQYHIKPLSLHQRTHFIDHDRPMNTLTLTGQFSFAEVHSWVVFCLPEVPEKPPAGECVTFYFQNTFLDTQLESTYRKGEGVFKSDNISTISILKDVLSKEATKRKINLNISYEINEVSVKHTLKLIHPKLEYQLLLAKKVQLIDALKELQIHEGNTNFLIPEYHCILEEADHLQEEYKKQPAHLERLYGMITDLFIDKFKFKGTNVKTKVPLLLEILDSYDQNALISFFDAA
UniProt A8MTT3, sequence (A8MTT3 whole entry, looked up): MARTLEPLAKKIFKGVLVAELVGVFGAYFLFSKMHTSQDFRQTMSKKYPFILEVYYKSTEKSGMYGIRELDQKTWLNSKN
UniProt Q12981, sequence (Q12981 whole entry, looked up): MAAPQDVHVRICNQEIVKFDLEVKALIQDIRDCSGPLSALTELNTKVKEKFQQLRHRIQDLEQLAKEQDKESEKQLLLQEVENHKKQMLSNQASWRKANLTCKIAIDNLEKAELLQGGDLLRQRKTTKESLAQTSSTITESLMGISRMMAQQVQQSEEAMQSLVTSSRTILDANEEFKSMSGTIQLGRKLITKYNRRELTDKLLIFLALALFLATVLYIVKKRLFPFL
UniProt P20248, sequence (P20248 whole entry, looked up): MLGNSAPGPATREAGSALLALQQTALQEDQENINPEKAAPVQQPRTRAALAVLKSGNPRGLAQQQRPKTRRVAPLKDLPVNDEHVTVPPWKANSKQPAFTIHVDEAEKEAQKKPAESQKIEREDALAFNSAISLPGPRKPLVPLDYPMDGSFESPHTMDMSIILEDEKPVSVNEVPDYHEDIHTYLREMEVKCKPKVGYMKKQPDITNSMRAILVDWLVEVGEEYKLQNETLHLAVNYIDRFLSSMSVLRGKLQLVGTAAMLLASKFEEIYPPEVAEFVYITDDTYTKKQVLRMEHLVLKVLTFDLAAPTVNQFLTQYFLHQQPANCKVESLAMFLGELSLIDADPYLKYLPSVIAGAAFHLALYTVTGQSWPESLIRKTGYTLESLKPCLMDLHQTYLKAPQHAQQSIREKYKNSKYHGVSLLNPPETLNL
UniProt P49918, sequence (P49918 whole entry, looked up): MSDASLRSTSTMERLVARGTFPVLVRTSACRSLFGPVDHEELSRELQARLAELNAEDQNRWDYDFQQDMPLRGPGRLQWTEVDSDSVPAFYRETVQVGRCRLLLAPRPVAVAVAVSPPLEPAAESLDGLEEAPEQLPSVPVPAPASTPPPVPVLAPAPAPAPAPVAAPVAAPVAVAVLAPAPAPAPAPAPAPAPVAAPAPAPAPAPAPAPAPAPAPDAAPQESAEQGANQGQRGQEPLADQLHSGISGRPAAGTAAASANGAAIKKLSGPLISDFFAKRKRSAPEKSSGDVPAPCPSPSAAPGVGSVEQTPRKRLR
UniProt O14965, sequence (O14965 whole entry, looked up): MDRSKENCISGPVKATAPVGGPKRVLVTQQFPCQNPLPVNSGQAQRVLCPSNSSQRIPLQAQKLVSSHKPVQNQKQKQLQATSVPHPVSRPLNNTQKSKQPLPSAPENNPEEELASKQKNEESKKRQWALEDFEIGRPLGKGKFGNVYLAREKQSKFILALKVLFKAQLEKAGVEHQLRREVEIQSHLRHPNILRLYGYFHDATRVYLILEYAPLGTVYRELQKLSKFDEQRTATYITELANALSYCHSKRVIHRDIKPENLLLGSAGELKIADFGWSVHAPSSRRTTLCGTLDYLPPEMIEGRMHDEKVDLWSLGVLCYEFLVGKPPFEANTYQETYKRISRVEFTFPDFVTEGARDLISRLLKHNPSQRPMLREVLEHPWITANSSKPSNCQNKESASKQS
UniProt Q9Y2V2, sequence (Q9Y2V2 whole entry, looked up): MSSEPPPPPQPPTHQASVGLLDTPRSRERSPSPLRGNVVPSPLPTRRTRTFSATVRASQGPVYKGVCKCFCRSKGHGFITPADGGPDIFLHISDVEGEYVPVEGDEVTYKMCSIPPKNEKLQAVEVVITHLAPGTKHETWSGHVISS

log2 fold change, inactive:
ATAD3B (UniProt Q5T9A4) 0.012
BBS7 (UniProt Q8IWZ6) -0.007
CEP120 (UniProt Q8N960) -0.13
AUH (UniProt Q13825) -0.11
CAMKK1 isoform 2 (UniProt Q8N5S9) -0.078
C3 (UniProt P01024) -0.036
CCNA2 (UniProt P20248) -0.011
CDKN1C (UniProt P49918) 0.048
CCNB2 (UniProt O95067) 0.044
BLOC1S6 (UniProt Q9UL45) 0.046
CASP6 (UniProt P55212) -0.01
CEP152 (UniProt O94986) -0.04
AVEN (UniProt Q9NQS1) -0.161
BLM (UniProt P54132) -0.002
CCP110 (UniProt O43303) 0.045
CDC42EP4 (UniProt Q9H3Q1) 0.051
CARHSP1 (UniProt Q9Y2V2) -0.049
BNIP1 (UniProt Q12981) -0.051
CBR1 (UniProt P16152) 0.006
ATG10 (UniProt Q9H0Y0) 0.034
C18orf25 (UniProt Q96B23) 0.036
CDK5RAP2 (UniProt Q96SN8) -0.042
BRD4 (UniProt O60885) -0.028
CAMK2B (UniProt Q13554) -0.02
CHAF1A (UniProt Q13111) -0.082
ATP11A (UniProt P98196) -0.054
C19orf54 (UniProt Q5BKX5) 0.009
BCKDHB (UniProt P21953) -0.123
CDK5RAP3 isoform 4 (UniProt Q96JB5) 0.012
CDK2 (UniProt P24941) 0.039
CDK17 isoform 2 (UniProt Q00537) -0.162
CDC7 (UniProt O00311) 0.007
CCDC25 (UniProt Q86WR0) 0.009
ATG4B (UniProt Q9Y4P1) 0.021
CEBPZOS (UniProt A8MTT3) -0.037
CDK9 isoform 2 (UniProt P50750) 0.038
CHD5 (UniProt Q8TDI0) 0.025
AURKA (UniProt O14965) 0.167
